# In all, about 190,000 compounds went through this assay and about 930 (0.49%) were called active. The list shows a part of the results. Measured potencies and affinities stand elsewhere. Unmarked numbers belong to inactive results.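 Rule for the calls: active = z-score of insulin promoter reporter brightness in nuclei below -3 at 5 µM, with at least 500 cells counted; inconclusive = wells with under 500 cells, flagged as toxic or sparse; inactive = the rest.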
# Test: insulin promoter down-regulators in MIN6 cells, imaging, high-content screening, mouse beta cells (AID 1628)
# Conditions: MIN6 insulin promoter GFP reporter, at 5 µM, stronger effect = lower value
row,Structure (SMILES),z-score
1,CCN1C=CC2=C(C#N)C(N)C(C#N)(C#N)C(c3ccccc3C(F)(F)F)C2C1 (stereo not given),11
2,Cc1ccc(N2C(=O)c3cccc4c(N5CCN(C)CC5)ccc(c34)C2=O)c2cccnc12,5.89
3,COc1ccc2nc(SCC(C)=O)c(C#N)cc2c1,8.23
4,COc1ccccc1CNC(=O)COC(=O)c1ccc(S(=O)(=O)N2CCCC2)cc1,-5.2 (active)
5,CCOc1ccc(NC(=O)NC2CC(=O)N(c3ccc(OC)cc3)C2)cc1 (stereo not given),2.29
6,COc1ccc(C(=O)/C=C/c2ccc(N(C)C)cc2)c(OC)c1,15.9
7,CCOC(=O)c1c(C)nn(Cc2cccc(Cl)c2)c1N,-5.31 (active)
8,NS(=O)(=O)c1ccc(NC=C2C(=O)OC3(CCCCC3)OC2=O)cc1,3.78
9,CCOC(=O)C1=C(N2CCCCC2)c2cc3c(n2C1=O)CCCC3,-3.42 (active)
10,CCN(CC)CCN(Cc1cc2ccc(C)cc2[nH]c1=O)C(=O)NC1CCCCC1,-4.95 (active)
11,O=C(c1ccc2c(c1)OCO2)N1CCCC1,8.93
12,CC(C)NC(=O)NC(=O)COC(=O)c1cccc(S(=O)(=O)N2CCCCC2)c1,4.62
13,OC(COc1ccc2c(c1)CCC2)Cn1cnc2ccccc21 (stereo not given),-4.14 (active)
14,O=C(COc1ccc(S(=O)(=O)NCc2ccccc2)cc1Cl)N1CCOCC1,-4.71 (active)
15,CCC(c1nnnn1CCc1ccccc1)N(Cc1ccco1)Cc1cc2cc(C)cc(C)c2[nH]c1=O (stereo not given),-3.35 (active)
16,COC(=O)c1cnn2c(C(F)(F)F)cc(-c3ccc(F)cc3)nc12,4.23
17,Cc1cc(C)nc(SCC(=O)Nc2ccc(N3CCOCC3)c(Cl)c2)n1,-11 (active)
18,CC(C)NC(=O)/C(C#N)=C\c1ccc(N(C)C)o1,11.5
19,COc1ccc(-c2csc(N(CCCN3CCOCC3)C(=O)c3ccco3)n2)cc1,-4.01 (active)
20,N#CC(C#N)=C1C=C2C=C(N3CCOCC3)CCC2CC1 (stereo not given),15.6
21,COc1ccc(C)cc1NC(=O)c1nnn(Cc2cccc(C(F)(F)F)c2)c1N,3.48
22,OCCC1CN(Cc2cccn2-c2ncccn2)CCN1CCc1ccccc1 (stereo not given),-3.43 (active)
23,COc1ccc(C(=O)CSC2=C(C#N)C3(CCCCC3)C(C#N)=C(N)N2)cc1,-3.18 (active)
24,COc1cccc(/C=N/n2c(=O)[nH]c3ccccc32)c1OC,-4.61 (active)
25,COC(=O)[C@@H](NC(=O)Nc1cccc(OC)c1)C(C)C,3.01

row,Structure (SMILES),z-score
1,CCOC(=O)CC1C(=O)NCCN1c1nc2c(C)cccn2c(=O)c1/C=C1\SC(=S)N(C(C)CC)C1=O (stereo not given),9.72
2,CCCCN(C)C(=S)Nc1ccsc1C(=O)OC,2.3
3,Cc1ccc(-c2nc(C#N)c(NCCN3CCCCC3)o2)cc1,-3.25 (active)
4,CN1/C(=C\C=C2/C(=O)Oc3ccccc3C2=O)C(C)(C)c2ccccc21,8.51
5,Cc1cccc(N=Cc2[nH]c3ccc(Br)c(Cl)c3c2O)c1,16.6
6,CN1CC=C2C(C#N)=C(N)C(C#N)(C#N)[C@H](c3cccs3)[C@H]2C1,10.3
7,CC1=NN(c2ccccc2)C(=O)C1/C=C1\NC(=S)NC1=O (stereo not given),3.53
8,O=C(/C=C/c1cccs1)N1CCOCC1,-5.7 (active)
9,O=C1C2C3C=CC(C3)C2C(=O)N1CCC(=O)N1CCc2ccccc21 (stereo not given),0.52
10,COc1ccccc1Nc1nc(Cl)c(C=O)s1,3.19
11,COc1cc(OC)c(OC)cc1C#N,0.13
12,COc1ccc(NC(=O)CSc2nnc(-c3cccs3)n2C)cc1OC,3.55
13,CCOc1ccc2nc(NCCCNS(=O)(=O)c3ccc(C)cc3)c(C#N)cc2c1,1.84
14,Cc1ccc(S(=O)(=O)Nc2ccc(=O)n(Cc3ccc(Cl)c(Cl)c3)c2)cc1,3.26
15,CCN(CC)CCCNc1nc2cc(OC)c(OC)cc2c2nc(-c3cccnc3)nn12,-3.38 (active)
16,COc1ccc(-c2nnc3sc(C(C)N4C(=O)c5ccccc5C4=O)nn23)cc1 (stereo not given),1.87
17,CCN(CC)c1ccc(/C=N/Nc2nc(C)cc(C)n2)cc1,-3.23 (active)
18,S=c1[nH]c2ccc(Cl)cc2[nH]1,1.33
19,COC(CNC(=O)CSCc1nc(-c2ccc(SC)cc2)oc1C)OC,2.32
20,COc1cccc(NC(=O)CSc2nc3ccccc3c(=O)n2CCCC(=O)N2CCCC2)c1,-4.63 (active)
21,Cc1cc2ccccn2c1C(=O)c1ccncc1,-8.28 (active)
22,CCOc1ccc(-c2c(C#N)c(N)nc3sc(C(=O)c4ccccc4)c(N)c23)cc1,9.11
23,CN(C)c1ccc(/C=C/C(=O)c2c(O)c3ccccc3oc2=O)cc1,8.78
24,Nc1nc(-c2ccc(Cl)cc2)c(N=Nc2ccc(S(=O)(=O)N3CCOCC3)cc2)s1,3.8
25,CCOc1ccccc1NC(=O)C1CCN(S(=O)(=O)c2ccc(OC)c(OC)c2)CC1,0.9

# From PubChem BioAssay AID1628 (Sanford-Burnham Center for Chemical Genomics, 2009)
